Laboratory results published in PubChem BioAssay (NCI).
This is part of a sample that, as a whole, favours compounds with a hit. Of some 79,000 tested, about 15% had one in any assay. Values without a mark were called inactive. Calls of active or inactive are those of the source. No stated cut-off is given here; in the data, active means growth inhibition above about 70%; inactive means the rest.

Assay: NCI Yeast Anticancer Drug Screen. Data for the mlh1 rad18 strain (AID 175)
Details: S. cerevisiae mlh1 rad18 strain growth inhibition; at 50.0 µM (retest, dose inferred, filed as 5.0); stronger effect = higher value
In short: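 Compound-treated yeast growth, normalised to vehicle controls. Strain bears defined DNA repair mutations.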

SMILES | growth inhibition
CC12CCC(=O)C=C1CCC1C2CCC2(C)C(O[Si](C)(C)OC3CCC4C5CCC6=CC(=O)CCC6(C)C5CCC34C)CCC12 (stereo not given) | 53%
CC1=C[C@H]2O[C@H]3C[C@H]4OC(=O)/C=C\C=C\C(=O)OCC[C@@H](C)[C@H](O)C(=O)OC[C@@]2(CC1)[C@@]4(C)[C@]31CO1 | 98% (active)
CCCCCCCC[As](C)(=O)O | -88%
OC1C2[C@@H](O)CCCN2C[C@@H](O)[C@H]1O (stereo not given in full) | 58%
COC1(O[C@H]2CC[C@H]3[C@@H]4CCC5=CC(=O)CC[C@]5(C)[C@H]4CC[C@]23C)CCCCC1 | -56%
O=[N+]([O-])c1ccc(CS(=O)(=O)C(Cl)(Cl)Cl)o1 | 99% (active)
CC([CH2][Hg][Cl])c1ccccc1 (stereo not given) | 99% (active)
CC(C)CC[CH2][Pb]([CH2]CCC(C)C)([CH2]CCC(C)C)[O]C(=O)C(Cl)(Cl)Cl | 94% (active)
COC1OC(OC)[CH]([Hg][Cl])C1OC (stereo not given) | 99% (active)
S=C=[N][Sn]([N]=C=S)([c]1ccccc1)[c]1ccccc1.c1ccc2nc(-c3ccc4ccccc4n3)ccc2c1 | 98% (active)
CSCCC([NH-])C(=O)O.CSCCC([NH-])C(=O)O.[Zn+2] (stereo not given) | 3%
C[PH+](C)C.C[PH+](C)C.[Au] | 91% (active)
O=C(O)C(Br)C(Br)C(=O)O.[Ag] (stereo not given) | 99% (active)
CCC1CN1P(=O)(Oc1ccccc1)N1CC1CC (stereo not given) | 6%
CCCCCc1cc(O)c(CCCC)c(O)c1 | 87% (active)
N#CC(Cl)(Cl)CCl | 38%
O=C(Cc1c2ccccc2cc2c1ccc1ccccc12)N(CCCl)CCCl | 96% (active)
CC[C@@]1(O)C(=O)OCc2c1cc1n(c2=O)Cc2cc3c(OC)cccc3nc2-1 | 83% (active)
CCOC(=O)NP(=O)(NNc1ccccc1)NNc1ccccc1 | 98% (active)
C=C1C(=O)O[C@@H]2C[C@@H](C)[C@@H]3C=CC(=O)[C@@]3(C)[C@@H](O)[C@H]12 | 27%

SMILES | growth inhibition
O=C(O)C(F)(F)F.[Ag] | 99% (active)
O=C(CBr)Nc1ccccc1 | 100% (active)
C1=C[N-]c2c3c(ccc2=C1)=CC=C[N-]3.C1=C[N-]c2c3c(ccc2=C1)=CC=C[N-]3.F[P-](F)(F)(F)(F)F.[Cu+2] | 99% (active)
O=[N+]([O-])/C=C/c1ccccc1Cl | 99% (active)
CCOP(=S)(OCC)SSSP(=S)(OCC)OCC | 49%
CCOC(=O)c1ccc(N=Cc2ccc(N(CCCl)CCCl)cc2C)cc1 | 73% (active)
COc1ccc2c(c1)CCC(N1CCCC(=O)C1)C2 (stereo not given) | 29%
CCCCCCC(=O)[O][Hg][c]1ccccc1 | 99% (active)
CCC[CH2][Sn]1([CH2]CCC)[O]C(=O)c2cccnc2[S]1 | 97% (active)
C[AsH](C)CC[AsH](C)C.C[AsH](C)CC[AsH](C)C.C[AsH](C)CC[AsH](C)C.[Ni] | 99% (active)
O=c1[nH]c2ccccc2n1C1CCN(CCCC(c2ccc(F)cc2)c2ccc(F)cc2)CC1 | 92% (active)
O=[C-]c1ccccc1[C-]=O.[Pd+2].c1ccc([PH+](c2ccccc2)c2ccccc2)cc1.c1ccc([PH+](c2ccccc2)c2ccccc2)cc1 | 80% (active)
c1ccc(C(c2ccccc2)c2cccnc2)cc1 | 100% (active)
C#CC[As+](c1ccccc1)(c1ccccc1)c1ccccc1 | 98% (active)
CC[CH2][Pb]([CH2]CC)([CH2]CC)[O]C(C)=O | 67%
CC[PH+](CC)CC.[Cl][Au] | 99% (active)
CN(C)[PH+](N(C)C)N(C)C.CN(C)[PH+](N(C)C)N(C)C.[C-]#[O+].[C-]#[O+].[C-]#[O+].[C-]#[O+].[C-]#[O+].[C-]#[O+].[Co].[Co].[Hg] | 20%
CC1=C(N2CC2)C(=O)c2nc3n(c2C1=O)CCC3OC(=O)CCl (stereo not given) | 67%
[N-]=[N+]=Nc1c([N+](=O)[O-])c(=O)n2c3c(cccc13)CCC2 | 98% (active)
CCC[CH2][Sn]1([CH2]CCC)[O]CC(CN2CCCCC2)[O]1 (stereo not given) | 96% (active)
